Results filed as inconclusive are left out. A number with no mark means an inactive call. The source made the active and inactive calls. Calls come from the whole dose curve; as a rule, active = well fitted inhibition curve with a large enough effect; inconclusive = small, poorly fitted or top-dose-only effect; inactive = flat fitted curve, though single readings scatter.

Test [1] in a line: qHTS profiling for inhibitors of Plasmodium falciparum proliferation (AID 504749).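 For activity, negative = inhibition: 0% = DMSO vehicle and full inhibition = artemisinin control.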 Note: nearly all actives have a fitted effect of over 60% in size. The following applies: P. falciparum in erythrocytes, SYBR Green DNA, 72 h. The method in brief:
(§1)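 SYBR Green fluorescence (ex 485 nm, em 535 nm) reports parasite DNA after 72 h compound exposure of infected red cells at 0.3% parasitemia, 2.5% hematocrit; signal normalized to 0.29 uM artemisinin and vehicle wells.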

For a further test, the system named is AA1029. The description is as above. As to conditions: P. falciparum in erythrocytes, SYBR Green DNA, 72 h; series mostly up to 28.7 µM. A digest of the protocol: as §1
For a further test, the system named is AS120. The test is described as above. The following applies: P. falciparum in erythrocytes, SYBR Green DNA, 72 h; series mostly up to 28.7 µM. A digest of the protocol:
as §1

For the next test, the system named is ATS189. Described as above. As to conditions: P. falciparum in erythrocytes, SYBR Green DNA, 72 h; series mostly up to 28.7 µM. The method in brief:
as §1

Another test deals with 3D7. The description is as above. As to conditions: P. falciparum in erythrocytes, SYBR Green DNA, 72 h; series mostly up to 28.7 µM. The method in brief: as §1
A further test relates to 7G8. The test is described as above. As to conditions: P. falciparum in erythrocytes, SYBR Green DNA, 72 h; series mostly up to 28.7 µM. A digest of the protocol: as §1
Setting [2] is: at 28.7 µM (top of the series), parasite line A.
Setting [3] is: at 28.7 µM (top of the series), parasite line B.
Setting [4] is: at 12.8 µM (top of the series), parasite line A.
[5] abbreviates: at 12.8 µM (top of the series), parasite line B.
Potency is the fitted concentration of half-maximal effect.

On to `O=C1C(O)=C(O)C(=O)C(O)=C1O`, for which the activity, negative = inhibition in test [1] (setting [2]) is 5.3%; in test [1] (setting [3]), 12.3%. In addition, the Potency result in the test on AA1029, in the test with AS120 and with ATS189 was “inactive” throughout.

With `CCC(CC)(CC(=O)Nc1cccc(/C=C/c2nc(C3CCC3)cs2)c1)C(=O)O`, the activity, negative = inhibition in test [1] (setting [2]) was -2.66%; in test [1] (setting [3]) it was -0.894%. Further, the Potency entry with 3D7, with AA1029, with AS120 and with ATS189 was “inactive” throughout.

Regarding `COc1ccc(C(=O)c2ccccc2)c(O)c1`, the results for the activity, negative = inhibition in test [1] (setting [2]) and in test [1] (setting [3]) were -10.8% and 10.2%, respectively. The Potency in the test with 7G8 was 10 µM (active). Also, the Potency result in the test with AA1029 and in the test with AS120 was “inactive” throughout.

With `CN(C)CCC[C@@]1(c2ccc(F)cc2)OCc2cc(C#N)ccc21`, the activity, negative = inhibition in test [1] (setting [2]) is 3.06%; in test [1] (setting [3]), 6.35%. Besides, the Potency result in the test on 3D7, in the test on 7G8, in the test with AS120 and in the test with ATS189 was “inactive” throughout.

Regarding `CCOC(=O)Nc1ccc2c(c1)N(C(=O)CCN1CCOCC1)c1ccccc1S2`, the activity, negative = inhibition in test [1] (setting [4]) was 5.76%; in test [1] (setting [5]), 22.5%. In addition, the Potency result with 3D7, with AA1029, in the test with AS120 and in the test with ATS189 was “inactive” throughout.

`NCc1ccccc1Sc1ccccc1CO`: the figures for the activity, negative = inhibition in test [1] (setting [2]) and in test [1] (setting [3]) were 10.7% and -5.68%, respectively. Besides, the Potency entry in the test on 3D7 and in the test with ATS189 was “inactive” each time. The Potency in the test on 7G8 is 11.2 µM (active).

For `COc1ccc2c(c1)c1c3n2CCN(C)C3=NCC1`, the activity, negative = inhibition in test [1] (setting [2]) was -3.91%; in test [1] (setting [3]), 11.3%. The Potency result with 3D7, with AA1029, in the test on AS120 and with ATS189 was “inactive” in each case.

In the case of `O=C(CCN1CCN2CCCC2C1)N1c2ccccc2Sc2ccc(Cl)cc21` (centres undefined), the results for the activity, negative = inhibition in test [1] (setting [2]) and in test [1] (setting [3]) were -26.8% and -9.82%, respectively. Further, the Potency with 7G8 was 8.91 µM (active).

With `Cl/C(=C\n1cncn1)c1ccc(Cl)cc1Cl`, the activity, negative = inhibition was 10.9% in test [1] (setting [2]) and 7.76% in test [1] (setting [3]). In addition, the Potency entry with 3D7, with AA1029, in the test on AS120 and in the test with ATS189 was “inactive” in each case.

Regarding `CCCCc1cc2ccccc2c(OCCN(C)C)n1`, the activity, negative = inhibition in test [1] (setting [4]) is 8.06%; in test [1] (setting [5]), 4.66%. In addition, the Potency result in the test with 3D7, with AA1029, with AS120 and with ATS189 was “inactive” throughout.

Regarding `CCC(C(=O)OCCOCCN(CC)CC)c1ccccc1` (centres undefined), the activity, negative = inhibition in test [1] (setting [2]) was 5.84%; in test [1] (setting [3]) it was 5.27%. Further, the Potency result in the test with 3D7 and in the test with AS120 was “inactive” in each case.

Turning to `N/C(=N\N=C\c1ccc(Cl)cc1)N/N=C/c1ccc(Cl)cc1`, the Potency in test [1] (parasite line A) is 3.16 µM (active); in test [1] (parasite line B), 5.01 µM (active); in the test with 3D7, 3.98 µM (active); in the test on 7G8, 2.82 µM (active); in the test on AS120, 5.01 µM (active).

With `CC(=O)OCC(=O)[C@H]1CC[C@H]2[C@@H]3CCC4=CC(=O)CC[C@]4(C)[C@H]3CC[C@]12C`, the values for the activity, negative = inhibition in test [1] (setting [2]) and in test [1] (setting [3]) were -11.3% and -3.83%, respectively. Moreover, the Potency entry with 3D7, in the test with AA1029 and in the test with ATS189 was “inactive” in each case.

As to `CN1CCN(CCC(=O)N2c3ccccc3Sc3ccc(C(F)(F)F)cc32)CC1`, the activity, negative = inhibition in test [1] (setting [2]) is 8.92%; in test [1] (setting [3]), -2.7%. Besides, the Potency result in the test with 3D7 and with AS120 was “inactive” in each case. Besides, in the test on 7G8, the Potency was 10 µM (active).

Regarding `Cc1cc(-c2ccccc2)nnc1NCCN1CCOCC1`, the activity, negative = inhibition was 6.44% in test [1] (setting [2]) and 8.72% in test [1] (setting [3]). For the same compound, the Potency result with 3D7, with AA1029, in the test with AS120 and in the test with ATS189 was “inactive” throughout.

`COc1ccc(CCN(C)CCCN2CCc3cc(OC)c(OC)cc3CC2=O)cc1OC`: the activity, negative = inhibition was -14.9% in test [1] (setting [2]) and -7.04% in test [1] (setting [3]). Moreover, the Potency result in the test with 3D7, in the test with AS120 and in the test on ATS189 was “inactive” throughout.

With `O=C(Oc1cccc2cccnc12)c1ccccc1`, the figures for the activity, negative = inhibition in test [1] (setting [2]) and in test [1] (setting [3]) were 5.84% and -15.2%, respectively. Besides, the Potency result with 3D7, in the test on AA1029, in the test on AS120 and in the test on ATS189 was “inactive” each time.

For `NC(=O)n1c(O)c(C(=O)c2cccs2)c2cc(Cl)ccc21`, the values for the activity, negative = inhibition in test [1] (setting [2]) and in test [1] (setting [3]) were 5.54% and -6.01%, respectively. Also, the Potency result in the test with 3D7, in the test on AA1029, in the test with AS120 and in the test on ATS189 was “inactive” throughout.

As for `CN1CCC(OC(c2ccccc2)c2ccccc2)CC1`, the activity, negative = inhibition was -11.2% in test [1] (setting [4]) and -2.27% in test [1] (setting [5]). Moreover, the Potency result with 3D7 was “inactive”. For the same compound, the Potency in the test on AA1029 is 2.51 µM (active).

On to `NS(=O)(=O)Cc1noc2ccccc12`, for which the activity, negative = inhibition in test [1] (setting [2]) is 6.43%; in test [1] (setting [3]), 4.66%. For the same compound, the Potency entry with 3D7, with AA1029, with AS120 and in the test on ATS189 was “inactive” throughout.

For `CN(CCCN1c2ccccc2CCc2ccccc21)CC(=O)c1ccc(Cl)cc1`, the values for the Potency with 7G8, with AA1029 and in the test on AS120 were 1.41 µM (active), 7.94 µM (active) and 12.6 µM (active), respectively.
